From PubChem BioAssay
Unmarked numbers belong to inactive results. For some assays here: Entries with a potency or affinity are not part of this list. Active and inactive are the calls of the source. Unless noted, how the calls were made is not given here.

What was measured:
[1] = antimalarial activity against Dd2 strain (AID 2302;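 active means growth inhibition above 50% at the single 2 µM test dose, taken to imply half-maximal potency below 2 µM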;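 further: 0% = DMSO untreated growth and 100% = chloroquine plus artemisinin killed control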); conditions: P. falciparum Dd2 in RBCs, LDH growth readout, 72 h; at 2 µM; hits give high values
[2] = human hepatoma cell viability loss – ATP luminescence, cytotoxicity control for P. falciparum antimalarial project, primary screen (AID 2303;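 active means inhibition above 50%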;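 further: 0% = DMSO wells and 100% = digitonin-killed cells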); conditions: HepG2 viability, 24-48 h, at 10 µM, hits give high values
[3] = molecular target: L-lactate dehydrogenase (Plasmodium falciparum (isolate CDC / Honduras)) (UniProt Q27743); assay: PfLDH activity inhibition – cell lysate, 3D7 strain, counter-screen for P. falciparum growth inhibition project (AID 2304);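 further: 0% = vehicle and 100% = reference inhibitor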; conditions: P. falciparum 3D7 crude extract, LDH APAD/NBT absorbance; at 2 µM; hits give high values
L-lactate dehydrogenase (Plasmodium falciparum (isolate CDC / Honduras)), sequence (Q27743 whole entry, looked up): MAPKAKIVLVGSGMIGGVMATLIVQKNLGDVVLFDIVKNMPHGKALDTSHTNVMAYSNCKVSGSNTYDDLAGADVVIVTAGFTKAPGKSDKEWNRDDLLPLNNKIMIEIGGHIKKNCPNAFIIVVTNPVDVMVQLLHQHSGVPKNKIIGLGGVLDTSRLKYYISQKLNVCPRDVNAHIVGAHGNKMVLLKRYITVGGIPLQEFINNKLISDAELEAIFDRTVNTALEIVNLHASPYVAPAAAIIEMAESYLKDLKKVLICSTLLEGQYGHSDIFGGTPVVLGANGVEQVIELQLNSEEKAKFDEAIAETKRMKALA

[4] = inhibition of 3D7 malaria parasite growth – strain 3D7 (AID 2306);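 further: 0% = DMSO wells and 100% = chloroquine plus artemisinin control wells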; conditions: P. falciparum 3D7 erythrocytic growth, LDH absorbance, 72 h; at 2 µM; hits give high values
[5] = molecular target: Calcium-dependent protein kinase 1 (Plasmodium falciparum (isolate 3D7)) (UniProt P62344); assay: PfCDPK1 kinase inhibitors, biochemical, TCAMS library (AID 1159585; cut-off not given, nearly all actives have IC50 up to about 0.98 µM;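 further: inhibitors leave more ATP so luminescence rises with inhibition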); conditions: recombinant PfCDPK1, Kinase-Glo ATP depletion luminescence
Calcium-dependent protein kinase 1 (Plasmodium falciparum (isolate 3D7)), sequence (P62344 whole entry, looked up): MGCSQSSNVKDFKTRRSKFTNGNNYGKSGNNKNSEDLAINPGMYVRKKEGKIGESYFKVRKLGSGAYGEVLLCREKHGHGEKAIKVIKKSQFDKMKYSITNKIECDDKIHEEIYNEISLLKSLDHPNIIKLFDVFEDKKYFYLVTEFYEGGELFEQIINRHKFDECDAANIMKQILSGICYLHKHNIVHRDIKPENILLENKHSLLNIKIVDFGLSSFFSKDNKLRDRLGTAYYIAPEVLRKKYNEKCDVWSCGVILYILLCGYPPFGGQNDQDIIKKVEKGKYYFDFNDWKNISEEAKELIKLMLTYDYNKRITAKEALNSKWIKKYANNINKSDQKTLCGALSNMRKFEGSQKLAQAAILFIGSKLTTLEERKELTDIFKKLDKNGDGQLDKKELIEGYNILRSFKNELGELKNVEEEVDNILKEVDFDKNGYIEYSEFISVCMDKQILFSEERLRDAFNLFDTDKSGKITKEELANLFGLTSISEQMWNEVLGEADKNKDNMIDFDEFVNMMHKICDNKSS

[6] = molecular target: Plasmodium falciparum protein kinase 6 (PK6, PF3D7_1337100) (UniProt Q8IDW1); assay: PfPK6 kinase inhibitors, biochemical, TCAMS library (AID 1159586); conditions: recombinant PfPK6, Kinase-Glo ATP depletion luminescence
Plasmodium falciparum protein kinase 6 (PK6, PF3D7_1337100), sequence (Q8IDW1 1-305): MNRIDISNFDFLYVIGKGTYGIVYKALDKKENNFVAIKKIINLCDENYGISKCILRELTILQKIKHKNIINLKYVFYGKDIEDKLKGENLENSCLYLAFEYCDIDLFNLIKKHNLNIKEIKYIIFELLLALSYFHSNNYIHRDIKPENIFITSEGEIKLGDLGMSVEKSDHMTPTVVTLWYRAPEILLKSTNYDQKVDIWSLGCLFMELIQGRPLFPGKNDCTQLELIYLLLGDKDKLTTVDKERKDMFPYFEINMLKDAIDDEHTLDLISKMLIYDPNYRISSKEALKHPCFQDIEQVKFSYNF

[7] = molecular target: Protein kinase 7 (PK7), Plasmodium falciparum 3D7 (PF3D7_0213400) (UniProt Q7YTF7); assay: inhibition of Plasmodium PK7 catalytic activity – biochemical, TCAMS antimalarial set, Kinase-Glo luminescence (AID 1159587); conditions: recombinant PfPK7, Kinase-Glo ATP depletion luminescence
Protein kinase 7 (PK7), Plasmodium falciparum 3D7 (PF3D7_0213400), sequence (Q7YTF7 1-343): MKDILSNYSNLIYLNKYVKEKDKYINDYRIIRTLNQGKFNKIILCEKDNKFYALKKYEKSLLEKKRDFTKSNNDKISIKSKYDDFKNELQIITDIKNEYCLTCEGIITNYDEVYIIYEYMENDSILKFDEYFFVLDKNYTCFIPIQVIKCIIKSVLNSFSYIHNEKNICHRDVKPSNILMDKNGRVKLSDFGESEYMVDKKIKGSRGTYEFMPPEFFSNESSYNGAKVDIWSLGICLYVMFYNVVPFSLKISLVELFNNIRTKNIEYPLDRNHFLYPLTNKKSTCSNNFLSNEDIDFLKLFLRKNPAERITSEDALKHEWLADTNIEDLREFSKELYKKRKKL

[8] = molecular target: Calcium-dependent protein kinase 4 (Plasmodium falciparum (isolate 3D7)) (UniProt Q8IBS5); assay: PfCDPK4 kinase inhibitors, biochemical, TCAMS library (AID 1159588; cut-off not given, nearly all actives have IC50 up to about 0.91 µM); conditions: recombinant PfCDPK4, Kinase-Glo ATP depletion luminescence
Calcium-dependent protein kinase 4 (Plasmodium falciparum (isolate 3D7)), sequence (Q8IBS5 whole entry, looked up): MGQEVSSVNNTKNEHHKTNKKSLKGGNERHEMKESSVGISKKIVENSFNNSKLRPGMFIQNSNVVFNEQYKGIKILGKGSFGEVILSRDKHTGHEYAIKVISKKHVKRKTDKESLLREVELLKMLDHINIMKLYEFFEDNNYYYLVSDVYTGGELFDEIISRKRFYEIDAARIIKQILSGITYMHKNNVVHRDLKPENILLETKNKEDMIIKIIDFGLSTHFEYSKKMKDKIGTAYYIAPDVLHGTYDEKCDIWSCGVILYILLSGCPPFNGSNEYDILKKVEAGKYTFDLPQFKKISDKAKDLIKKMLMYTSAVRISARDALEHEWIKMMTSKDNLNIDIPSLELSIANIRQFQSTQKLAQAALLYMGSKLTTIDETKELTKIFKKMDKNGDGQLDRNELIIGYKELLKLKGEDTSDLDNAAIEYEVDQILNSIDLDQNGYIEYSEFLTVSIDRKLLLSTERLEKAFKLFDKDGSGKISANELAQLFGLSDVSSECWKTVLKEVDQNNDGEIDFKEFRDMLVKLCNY

COc1ccc(Cc2c(N)nc3nc(N)nc(N)c3c2C)cc1
growth inhibition [1]: 3%
inhibition [2]: 64% (active)
inhibition [3]: -8%
growth inhibition [4]: 94% (active)
outcome [5]: inactive
outcome [6]: inactive
outcome [7]: inactive
outcome [8]: inactive

Cc1ccc(C(=O)NC2CC2)cc1-c1ccc2c(cnn2S(=O)(=O)c2ccc(F)cc2)c1
growth inhibition [1]: 69% (active)
inhibition [2]: 7%
inhibition [3]: -2%
growth inhibition [4]: 93% (active)
outcome [5]: inactive
outcome [6]: inactive
outcome [7]: inactive
outcome [8]: inactive

O=C(NCCCN1CCC(N2CCCCC2)CC1)C1=Cc2cc(Br)ccc2OC1
growth inhibition [1]: 19%
inhibition [2]: 26%
inhibition [3]: -1%
growth inhibition [4]: 100% (active)
outcome [5]: inactive
outcome [6]: inactive
outcome [7]: inactive
outcome [8]: inactive

CC(CN1CCN(C)CC1)C(=O)Nc1ccc(-c2cccc(-c3nc4ccc(F)cc4[nH]3)c2)cc1 (stereo not given)
growth inhibition [1]: 99% (active)
inhibition [2]: 8%
inhibition [3]: 0%
growth inhibition [4]: 100% (active)
outcome [5]: inactive
outcome [6]: inactive
outcome [7]: inactive
outcome [8]: inactive

Cc1ccc(CNc2cc(C(F)(F)F)nc(-c3ccc(S(C)(=O)=O)cc3)n2)cc1
growth inhibition [1]: 72% (active)
inhibition [2]: 2%
inhibition [3]: -4%
growth inhibition [4]: 89% (active)
outcome [5]: inactive
outcome [6]: inactive
outcome [7]: inactive
outcome [8]: inactive

COc1cccc(-c2nn(C)c3sc(C(=O)NCCN(C)Cc4ccccc4)cc23)c1
growth inhibition [1]: 26%
inhibition [2]: 21%
inhibition [3]: -3%
growth inhibition [4]: 92% (active)
outcome [5]: inactive
outcome [6]: inactive
outcome [7]: inactive
outcome [8]: inactive

Cc1ccc(Cn2nc(N3CCNCC3)ccc2=O)cc1NC(=O)Nc1ccc(-c2ccccc2)cc1
growth inhibition [1]: 20%
inhibition [2]: 46%
inhibition [3]: -1%
growth inhibition [4]: 94% (active)
outcome [5]: inactive
outcome [6]: inactive
outcome [7]: inactive
outcome [8]: inactive

CCCC1(NC[C@@H](O)[C@H](Cc2ccccc2)NC(=O)c2cc(NCC)cc(N3CCCCS3(=O)=O)c2)CCCC1
growth inhibition [1]: 97% (active)
inhibition [2]: -1%
inhibition [3]: -5%
growth inhibition [4]: 101% (active)
outcome [5]: inactive
outcome [6]: inactive
outcome [7]: inactive
outcome [8]: inactive

CCOc1ccc(C2CCN(CCCCNC(=O)c3ccc(NC(=O)c4ccc(Cl)cc4)cc3)CC2)c(Cl)c1
growth inhibition [1]: 96% (active)
inhibition [2]: 32%
inhibition [3]: -2%
growth inhibition [4]: 101% (active)
outcome [5]: inactive
outcome [6]: inactive
outcome [7]: inactive
outcome [8]: inactive

CCCCCCn1c(Sc2ccc(C#N)c([N+](=O)[O-])c2)nnc1-c1ccc(Cl)cc1
growth inhibition [1]: 48%
inhibition [2]: 23%
inhibition [3]: 0%
growth inhibition [4]: 93% (active)
outcome [5]: inactive
outcome [6]: inactive
outcome [7]: inactive
outcome [8]: inactive

COc1cc(Cc2cnc(N)nc2N)ccc1OCc1ccc(F)c(F)c1
growth inhibition [1]: 31%
inhibition [2]: 10%
inhibition [3]: 3%
growth inhibition [4]: 90% (active)
outcome [5]: inactive
outcome [6]: inactive
outcome [7]: inactive
outcome [8]: inactive

O=C(Nc1cccc2ccccc12)N1CCc2cc3nccc(N4CCN5CCC[C@H]5C4)c3cc21
growth inhibition [1]: 86% (active)
inhibition [2]: 11%
inhibition [3]: 0%
growth inhibition [4]: 99% (active)
outcome [5]: inactive
outcome [6]: inactive
outcome [7]: inactive
outcome [8]: inactive

Cc1cc(N)nc2ccc(-c3ccc(CCN)cc3)cc12
growth inhibition [1]: 48%
inhibition [2]: 31%
inhibition [3]: -4%
growth inhibition [4]: 101% (active)
outcome [5]: inactive
outcome [6]: inactive
outcome [7]: inactive
outcome [8]: inactive

CCCC(CNCc1cccc(OC(F)(F)F)c1)CNc1cc(=O)c2ccccc2[nH]1 (stereo not given)
growth inhibition [1]: 95% (active)
inhibition [2]: -4%
inhibition [3]: -2%
growth inhibition [4]: 101% (active)
outcome [5]: inactive
outcome [6]: inactive
outcome [7]: inactive
outcome [8]: inactive

COc1cccc2c(NCc3ccccc3)nc(NCCCN3CCCCC3C)nc12 (stereo not given)
growth inhibition [1]: 2%
inhibition [2]: 20%
inhibition [3]: 2%
growth inhibition [4]: 90% (active)
outcome [5]: inactive
outcome [6]: inactive
outcome [7]: inactive
outcome [8]: inactive

CCOc1ccc2c(NN=Cc3cccc([N+](=O)[O-])c3)cc(C)nc2c1
growth inhibition [1]: 97% (active)
inhibition [2]: 4%
inhibition [3]: 3%
growth inhibition [4]: 100% (active)
outcome [5]: inactive
outcome [6]: inactive
outcome [7]: inactive
outcome [8]: inactive

CCCc1cn2c3c(cc(C(=O)N[C@@H](Cc4ccccc4)[C@H](O)CNC4CCOCC4)cc13)N(C)S(=O)(=O)CC2
growth inhibition [1]: 98% (active)
inhibition [2]: 1%
inhibition [3]: 3%
growth inhibition [4]: 99% (active)
outcome [5]: inactive
outcome [6]: inactive
outcome [7]: inactive
outcome [8]: inactive

O=c1cc(NCCCNCc2cc3c(Cl)cc(Cl)cc3[nH]2)[nH]c2ccccc12
growth inhibition [1]: -2%
inhibition [2]: -10%
inhibition [3]: -3%
growth inhibition [4]: 101% (active)
outcome [5]: inactive
outcome [6]: inactive
outcome [7]: inactive
outcome [8]: inactive

COc1cc2c(cc1CCNCCCCNCCc1cc3c(cc1OC)CCCC3)CCCC2
growth inhibition [1]: 36%
inhibition [2]: 100% (active)
inhibition [3]: 0%
growth inhibition [4]: 101% (active)
outcome [5]: inactive
outcome [6]: inactive
outcome [7]: inactive
outcome [8]: inactive

O=C(C1CCCC1)N1CCOC(CCN2CCC(c3ccccc3)CC2)(c2ccc(Cl)c(Cl)c2)C1 (stereo not given)
growth inhibition [1]: 77% (active)
inhibition [2]: 16%
inhibition [3]: 0%
growth inhibition [4]: 88% (active)
outcome [5]: inactive
outcome [6]: inactive
outcome [7]: inactive
outcome [8]: inactive

CC(=O)Nc1cccc(-c2cnc(N)c3cc(-c4ccc5c(c4)OCO5)ccc23)c1
growth inhibition [1]: 93% (active)
inhibition [2]: 100% (active)
inhibition [3]: -4%
growth inhibition [4]: 99% (active)
outcome [5]: inactive
outcome [6]: inactive
outcome [7]: inactive
outcome [8]: inactive

CCCCCCCCN1CCN(CCCCCCNc2c3ccccc3nc3ccccc23)CC1
growth inhibition [1]: 100% (active)
inhibition [2]: 100% (active)
inhibition [3]: -4%
growth inhibition [4]: 101% (active)
outcome [5]: inactive
outcome [6]: inactive
outcome [7]: inactive
outcome [8]: inactive

CN(C)Cc1cccc(-c2ccc(NC(=O)c3ccc4c(=O)n(CCN5CCCCC5)cnc4c3)cc2)c1
growth inhibition [1]: 67% (active)
inhibition [2]: 23%
inhibition [3]: -1%
growth inhibition [4]: 101% (active)
outcome [5]: inactive
outcome [6]: inactive
outcome [7]: inactive
outcome [8]: inactive

CC(C)CCNC(=O)c1cnc2c(O)cccc2c1Nc1cccc(NC(=O)c2ccc(F)cc2)c1
growth inhibition [1]: 43%
inhibition [2]: 51% (active)
inhibition [3]: -1%
growth inhibition [4]: 93% (active)
outcome [5]: inactive
outcome [6]: inactive
outcome [7]: inactive
outcome [8]: inactive

O=C(NCCN1CCCC1)c1cc(-c2ccc(Cl)c(O)c2)c(-c2ccncc2)o1
growth inhibition [1]: -5%
inhibition [2]: -23%
inhibition [3]: 0%
growth inhibition [4]: 92% (active)
outcome [5]: inactive
outcome [6]: inactive
outcome [7]: inactive
outcome [8]: inactive

COc1cc(-c2nnc(SCC(=O)Nc3cc(C)on3)n2C)cc(OC)c1O
growth inhibition [1]: 2%
inhibition [2]: 2%
inhibition [3]: 5%
growth inhibition [4]: 89% (active)
outcome [5]: inactive
outcome [6]: inactive
outcome [7]: inactive
outcome [8]: inactive

CN1CCC(Oc2ccc(CN3CC[C@H](NC(=O)c4ccc(Cl)c(Cl)c4)C3)c3ccccc23)C1 (stereo not given in full)
growth inhibition [1]: 82% (active)
inhibition [2]: 52% (active)
inhibition [3]: 3%
growth inhibition [4]: 100% (active)
outcome [5]: inactive
outcome [6]: inactive
outcome [7]: inactive
outcome [8]: inactive

NC(=NCCc1ccc(Cl)c(Cl)c1)c1ccc2ccccc2c1
growth inhibition [1]: 29%
inhibition [2]: 60% (active)
inhibition [3]: -3%
growth inhibition [4]: 100% (active)
outcome [5]: inactive
outcome [6]: inactive
outcome [7]: inactive
outcome [8]: inactive

Cc1cccc(NC(=O)Nc2ccc(I)c(OCCN(C)C)c2)c1C
growth inhibition [1]: 17%
inhibition [2]: 13%
inhibition [3]: 1%
growth inhibition [4]: 96% (active)
outcome [5]: inactive
outcome [6]: inactive
outcome [7]: inactive
outcome [8]: inactive

O=S(=O)(Nc1ccc(-c2ccc(CN3CCCC3)cc2)cc1)c1cccc2cccnc12
growth inhibition [1]: 10%
inhibition [2]: 37%
inhibition [3]: -8%
growth inhibition [4]: 91% (active)
outcome [5]: inactive
outcome [6]: inactive
outcome [7]: inactive
outcome [8]: inactive

COc1ccc(NC(=O)[C@H](CC(C)C)Nc2cc(C)nc(NCC3CCCCC3)n2)cc1
growth inhibition [1]: 92% (active)
inhibition [2]: 7%
inhibition [3]: 2%
growth inhibition [4]: 101% (active)
outcome [5]: inactive
outcome [6]: inactive
outcome [7]: inactive
outcome [8]: inactive

Cn1cc(-c2ccccc2C(=O)O)c(=O)c2cc(Cl)ccc21
growth inhibition [1]: -4%
inhibition [2]: 16%
inhibition [3]: -1%
growth inhibition [4]: 89% (active)
outcome [5]: inactive
outcome [6]: inactive
outcome [7]: inactive
outcome [8]: inactive

O=C(Nc1cccnc1)c1cc(C(=O)Nc2cccnc2)cc([N+](=O)[O-])c1
growth inhibition [1]: 100% (active)
inhibition [2]: -12%
inhibition [3]: -2%
growth inhibition [4]: 100% (active)
outcome [5]: inactive
outcome [6]: inactive
outcome [7]: inactive
outcome [8]: inactive

O=C(O)C[C@H](NC(=O)CCCNC(=O)c1cccc(-c2ccc(Cl)c(Cl)c2)c1)C(=O)O
growth inhibition [1]: -4%
inhibition [2]: 5%
inhibition [3]: -3%
growth inhibition [4]: 91% (active)
outcome [5]: inactive
outcome [6]: inactive
outcome [7]: inactive
outcome [8]: inactive

CCOC(=O)Nc1cc(-c2csc(N=C(N)N)n2)cc([N+](=O)[O-])c1
growth inhibition [1]: 88% (active)
inhibition [2]: 12%
inhibition [3]: -8%
growth inhibition [4]: 101% (active)
outcome [5]: inactive
outcome [6]: inactive
outcome [7]: inactive
outcome [8]: inactive

COc1ccc(C(=O)CCC(=O)N(Cc2ccc(-c3ccc(CNCCc4ccc(S(C)(=O)=O)cc4)cn3)cc2)C(C)CN(C)C)cc1F (stereo not given)
growth inhibition [1]: 85% (active)
inhibition [2]: 13%
inhibition [3]: -8%
growth inhibition [4]: 98% (active)
outcome [5]: inactive
outcome [6]: inactive
outcome [7]: inactive
outcome [8]: inactive

CC1(C)N=C(N)NC(NOCc2ccc(Cl)c(Cl)c2)=N1
growth inhibition [1]: 27%
inhibition [2]: 5%
inhibition [3]: 2%
growth inhibition [4]: 96% (active)
outcome [5]: inactive
outcome [6]: inactive
outcome [7]: inactive
outcome [8]: inactive

COc1cccc2cc(C(=O)N[C@@H](CC(C)C)C(=O)N[C@H](/C=N/N3C(=O)CN(Cc4ccccc4)C3=O)CCc3ccccc3)oc12
growth inhibition [1]: 52% (active)
inhibition [2]: 14%
inhibition [3]: -1%
growth inhibition [4]: 85% (active)
outcome [5]: inactive
outcome [6]: inactive
outcome [7]: inactive
outcome [8]: inactive

CCOc1cc(C(=O)N[C@@H](Cc2ccccc2)[C@H](O)CNCc2cc(OC)cc(OC)c2)cc(N2CCCS2(=O)=O)c1
growth inhibition [1]: 66% (active)
inhibition [2]: -5%
inhibition [3]: 0%
growth inhibition [4]: 94% (active)
outcome [5]: inactive
outcome [6]: inactive
outcome [7]: inactive
outcome [8]: inactive

COc1cc(F)c2ncc(Cl)c(CCN3CCC(NCc4ccc5c(c4)OCCO5)CC3)c2c1
growth inhibition [1]: 92% (active)
inhibition [2]: 35%
inhibition [3]: -7%
growth inhibition [4]: 97% (active)
outcome [5]: inactive
outcome [6]: inactive
outcome [7]: inactive
outcome [8]: inactive
